Consider 29 sequences from the supplement of paper PMC3545927.

This is one part of the list. The hit rate among all sequences tested is not known here.

In the test the target is furin, P09958. Description: furin cleavage Z-score vs untreated control; higher = more cleavage, active = 3.5 or more, inactive = 1 or less, 8 variable residues between constant flanks. The method, boiled down:
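Abundance of DNA freed from bead-bound 8-mer peptide–cDNA fusions by purified furin was measured as sequencing read counts after PCR adapter tagging. Cutting ran 7.5, 15 or 30 min in 0.01 ml of 50 mM HEPES pH 7.5 with CaCl2 and NaCl at 1:10 enzyme:substrate. The cleavage Z-score expresses these log counts against furin-free reactions after lowess adjustment and median absolute deviation scaling.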

furin, P09958, sequence (P09958 whole entry, the tested form may be a part): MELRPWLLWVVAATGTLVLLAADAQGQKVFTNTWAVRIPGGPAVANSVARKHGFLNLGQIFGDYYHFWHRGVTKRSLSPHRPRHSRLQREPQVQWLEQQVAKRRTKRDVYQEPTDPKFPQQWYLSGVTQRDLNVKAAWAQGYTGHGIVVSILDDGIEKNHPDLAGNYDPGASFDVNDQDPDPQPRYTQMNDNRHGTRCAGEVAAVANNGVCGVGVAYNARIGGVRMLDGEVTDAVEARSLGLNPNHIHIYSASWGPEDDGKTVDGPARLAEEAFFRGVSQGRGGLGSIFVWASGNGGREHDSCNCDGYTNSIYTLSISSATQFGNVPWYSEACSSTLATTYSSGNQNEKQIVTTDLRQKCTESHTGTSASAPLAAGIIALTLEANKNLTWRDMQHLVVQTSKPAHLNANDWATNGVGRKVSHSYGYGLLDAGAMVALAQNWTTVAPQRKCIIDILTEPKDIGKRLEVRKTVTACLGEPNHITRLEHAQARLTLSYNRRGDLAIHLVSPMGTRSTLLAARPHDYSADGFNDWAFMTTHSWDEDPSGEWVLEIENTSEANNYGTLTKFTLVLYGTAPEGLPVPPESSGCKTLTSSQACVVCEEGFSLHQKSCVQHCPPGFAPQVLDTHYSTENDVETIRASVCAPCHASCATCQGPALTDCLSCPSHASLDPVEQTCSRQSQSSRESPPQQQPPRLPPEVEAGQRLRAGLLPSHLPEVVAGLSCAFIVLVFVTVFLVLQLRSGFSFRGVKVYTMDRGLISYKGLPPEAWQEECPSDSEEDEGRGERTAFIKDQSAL

With CAEREVPCHRAGNASASA [HC2432], the “furin cleavage Z-score” value (7.5 min) was 0.541 (inactive), the “furin cleavage Z-score” value (15 min) is 0.603 (inactive) and the “furin cleavage Z-score” value (30 min) was determined as 1.7.
Regarding CAEYVVLLFLAGNASASA [HC519], the “furin cleavage Z-score” value is, setting by setting: (7.5 min) -0.402 (inactive); (15 min) 0.168 (inactive); (30 min) -0.326 (inactive).
Consider CACFAWYLKGAGNASASA [HC547], for which the “furin cleavage Z-score” value (7.5 min) is -1.21 (inactive), the “furin cleavage Z-score” value (15 min) was -0.696 (inactive) and the “furin cleavage Z-score” value (30 min) is 0.991 (inactive).
In the case of CARRRRTALAAGNASASA [FS-2800], the “furin cleavage Z-score” value by setting is: (7.5 min) 7.39 (active); (15 min) 9.46 (active); (30 min) 7.26 (active).
As for CAAARVTAILAGNASASA [HC1131], the “furin cleavage Z-score” value is, setting by setting: (7.5 min) 0.0621 (inactive); (15 min) 1.08; (30 min) -0.5 (inactive).
With CARRRRTAFAAGNASASA [FS-2798], the “furin cleavage Z-score” value by setting is: (7.5 min) 5.77 (active); (15 min) 8.03 (active); (30 min) 7.17 (active).
Turning to CARRRRKVLAAGNASASA [FS-2181], the “furin cleavage Z-score” value is -0.244 (inactive) (7.5 min), 1.09 (15 min) and 1.13 (30 min).
For the sequence CARRRRTAILAGNASASA [FS-2799], the “furin cleavage Z-score” value (7.5 min) was 5.32 (active), the “furin cleavage Z-score” value (15 min) was 8.15 (active) and the “furin cleavage Z-score” value (30 min) is 8.93 (active).
For the sequence CARRRRRTAIAGNASASA [FS-2080], the “furin cleavage Z-score” value is, setting by setting: (7.5 min) 4.79 (active); (15 min) 6.3 (active); (30 min) 6.06 (active).
In the same order, the values of CALTHIDAHFAGNASASA [HC943] are -1.16 (inactive), -1.18 (inactive) and -0.971 (inactive).
On to CARATRARRAAGNASASA [FS-82], for which the “furin cleavage Z-score” value by setting is: (7.5 min) 10.6 (active); (15 min) 10.6 (active); (30 min) 7.6 (active).
In the case of CARKTRSARRAGNASASA [FS-2040], the “furin cleavage Z-score” value (7.5 min) is 7.75 (active), the “furin cleavage Z-score” value (15 min) is 10.4 (active) and the “furin cleavage Z-score” value (30 min) is 8.66 (active).
Regarding CARKTRSHTAAGNASASA [FS-3225], the “furin cleavage Z-score” value is 4.24 (active) (7.5 min), 5.12 (active) (15 min) and 4.27 (active) (30 min).
On to CAGLPVSARRAGNASASA [HC660], for which the “furin cleavage Z-score” value runs as follows: (7.5 min) -1.44 (inactive); (15 min) -0.486 (inactive); (30 min) -0.384 (inactive).
On to CAGWKRARRAAGNASASA [FS-246], for which the “furin cleavage Z-score” value runs as follows: (7.5 min) 10.7 (active); (15 min) 11 (active); (30 min) 9.68 (active).
With CALLGCIITSAGNASASA [HC680], the “furin cleavage Z-score” value is -0.345 (inactive) (7.5 min), -1.06 (inactive) (15 min) and -1.24 (inactive) (30 min).
Take CANREVPCHRAGNASASA [HC2441]: the “furin cleavage Z-score” value was 1.82 (7.5 min), -0.276 (inactive) (15 min) and 0.432 (inactive) (30 min).
In the same order, the values of CAEVVTSTNVAGNASASA [HC2241] are 0.759 (inactive), 0.285 (inactive) and 0.157 (inactive).
On to CAITGHVKNGAGNASASA [HC1178], for which the “furin cleavage Z-score” value was -0.0306 (inactive) (7.5 min), -2.29 (inactive) (15 min) and -0.221 (inactive) (30 min).
On to CAGIQYLAGLAGNASASA [HC1046], for which the “furin cleavage Z-score” value reads like this: (7.5 min) 0.778 (inactive); (15 min) 0.268 (inactive); (30 min) 0.333 (inactive).
For the sequence CARKKKVWDYAGNASASA [FS-2424], the “furin cleavage Z-score” value is 0.95 (inactive) (7.5 min), -1.66 (inactive) (15 min) and -0.314 (inactive) (30 min).
The matching figures for CARRHRARRAAGNASASA [FS-1265]: 12.1 (active), 11 (active) and 9.18 (active).
With CARKTRSTHTAGNASASA [FS-3226], the “furin cleavage Z-score” value was 10.5 (active) (7.5 min), 11.5 (active) (15 min) and 7.23 (active) (30 min).
The matching figures for CARFFRYLHTAGNASASA [FS-2920]: -0.737 (inactive), -1.73 (inactive) and 0.025 (inactive).
In the case of CARFDRIAHTAGNASASA [FS-2552], the “furin cleavage Z-score” value reads like this: (7.5 min) 0.362 (inactive); (15 min) -0.331 (inactive); (30 min) 0.407 (inactive).
Regarding CARKTRARRAAGNASASA [FS-489], the “furin cleavage Z-score” value reads like this: (7.5 min) 11.1 (active); (15 min) 11.3 (active); (30 min) 9.01 (active).
Take CARRKKEVRKAGNASASA [FS-2449]: the “furin cleavage Z-score” value runs as follows: (7.5 min) -0.452 (inactive); (15 min) -0.724 (inactive); (30 min) 1.33.
In the same order, the values of CARRHEKKRKAGNASASA [FS-1653] are -1.27 (inactive), -0.15 (inactive) and -1.21 (inactive).
In the case of CARRHRATRKAGNASASA [FS-1266], the “furin cleavage Z-score” value by setting is: (7.5 min) 7.21 (active); (15 min) 8.97 (active); (30 min) 6.15 (active).
